Screens from PubChem.
TNFa cytotox: cytotoxicity in TNFa-stimulated HUVEC, primary screen, cytotoxicity control for VCAM1 expression modulator project, imaging, Hoechst nuclei count | AID 848, 2007 | HUVEC TNFalpha-stimulated, Hoechst cell count | 93,000 compounds, 0.17% hits | cell count reduction, % at 2 µM;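 active = cell count reduction exceeding the screen mean by over 5 SD, scaled to untreated wells per plate, cut at about 78% in these data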;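 also: cells counted after 24 h of TNF alpha exposure following the 1 h pretreatment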
VCAM1 TNFa inh: inhibitors of TNFa-induced VCAM1 expression, primary screen, imaging, HUVEC, TNFa stimulus, immunofluorescence; inhibition, % at 2 µM; 95,000 compounds, 0.48% hits; AID 802, 2007; HUVEC TNFa-induced VCAM-1 immunofluorescence, high-content imaging;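 active = inhibition above the batch mean plus 3 SD, with images confirmed as a hit by eye, cut at about 37% in these data; inconclusive = inhibition above that limit but hit not confirmed in images; inactive = inhibition not above that limit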
IL1B cytotox: cytotoxicity in IL-1B stimulated HUVEC, primary screen, cytotoxicity control for IL-1B NFkB translocation project, imaging, Hoechst nuclear count, IL-1B stimulus | HUVEC cell count loss | cell count reduction, % at 2 µM | 94,000 compounds, 0.41% hits | AID 845, 2007;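 active = cell count reduction more than 3 SD above the screen-wide mean, cut at about 70% in these data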
E-sel TNF inh: E-selectin induction blockers in HUVEC – imaging, immunofluorescence, high content, primary screen; HUVEC TNFa-induced E-selectin immunofluorescence; inhibition, % at 2 µM; 120,000 compounds, 0.71% hits;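 active = inhibition above the batch mean plus 3 SD, and confirmed as a hit on visual image review, cut at about 43% in these data; inconclusive = passes the inhibition cutoff but fails visual image review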
NFkB transloc inh: inhibitors of IL-1B driven NFkB p65 nuclear import, primary screen, imaging, HUVEC, IL-1B stimulus, high-content imaging | HUVEC IL-1B NFkB p65 nuclear translocation imaging | inhibition, % at 2 µM | 94,000 compounds, 0.43% hits | AID 796, 2007;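 active = inhibition above about 30% together with a positive call from visual inspection of the well image, limit read from the data; inconclusive = inhibition above a set limit but visual check negative; inactive = inhibition not above a set limit, visual check negative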;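 also: nuclear over cytoplasmic p65 intensity ratio measured by imaging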
IL1B NFkB pot: enhancers of NFkB p65 translocation in HUVEC – imaging, IL-1B stimulus, high-content imaging, primary screen | HUVEC IL-1B NFkB p65 nuclear translocation imaging | activation, % at 2 µM | 94,000 compounds, 0.3% hits;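 active = activation above 40%, about the mean plus 3 SD, also judged a hit on visual image review; inconclusive = activation above 40% but not a hit on visual review; inactive = activation not above 40% and no visual hit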;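 also: percent activation is computed from the nuclear over cytoplasmic p65 intensity ratio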
Of the large screens only hits and unclear results are named; the others gave an inactive call. Most compounds without a hit are left out; they make up all but 1.7% or so of the library.

CCSc1nnc(NC(=O)Cc2cccc(OC)c2)s1	NFkB transloc inh 35.7
O=C1c2cccc(OCC(=O)N3CCCc4ccccc43)c2CCN1Cc1ccccc1	none (no result: TNFa cytotox, VCAM1 TNFa inh, IL1B cytotox, NFkB transloc inh, IL1B NFkB pot)
O=C(Oc1ccc(/C=N/Nc2ccccc2)cc1)c1ccccc1	E-sel TNF inh 58
Cc1ccc(SCCCCN2CCNCC2)cc1	none (no result: TNFa cytotox, VCAM1 TNFa inh, IL1B cytotox, NFkB transloc inh, IL1B NFkB pot)
O=C(CSC1CC(=O)N(c2ccc(C(=O)O)cc2)C1=O)Nc1ccc(Cl)cc1 (stereo not drawn)	none (no result: TNFa cytotox, VCAM1 TNFa inh, IL1B cytotox, NFkB transloc inh, IL1B NFkB pot)
Cc1cc2ccccc2c(=O)n1CC(=O)N1CCN(c2cccc(Cl)c2)CC1	none (no result: TNFa cytotox, VCAM1 TNFa inh)
Cc1ccc(OCCOc2ccc(Br)cc2)c([N+](=O)[O-])n1	none (no result: TNFa cytotox, VCAM1 TNFa inh, IL1B cytotox, NFkB transloc inh, IL1B NFkB pot)
CCC(C)Sc1nc(O)c(Cc2ccccc2)c(=O)[nH]1 (stereo not drawn)	none (no result: E-sel TNF inh)
COCCCNC(=O)CN1C(=O)c2ccccc2C1=O	E-sel TNF inh 66
O=C(c1cccc(F)c1)N1CCN(S(=O)(=O)c2ccc(C(F)(F)F)cc2)CC1	E-sel TNF inh 83
CCC(=O)Nc1cccc(NC(=O)c2ccc(C)cc2Cl)c1	none (no result: TNFa cytotox, VCAM1 TNFa inh, IL1B cytotox, NFkB transloc inh, IL1B NFkB pot)
O=C(c1nc2nc(-c3ccc(Cl)cc3)cc(C(F)(F)F)n2n1)N1CCOCC1	NFkB transloc inh 31
CCc1ccc(C(=O)/C=C/c2ccc([N+](=O)[O-])o2)cc1	VCAM1 TNFa inh 49, NFkB transloc inh 44
CCn1c(=O)cc(OCC(=O)NCc2ccco2)c2ccccc21	TNFa cytotox 90, VCAM1 TNFa inh inconclusive (no result: E-sel TNF inh)
CCOC(=O)c1ccc(NS(=O)C23CC4CC(CC(C4)C2)C3)cc1 (stereo not drawn)	VCAM1 TNFa inh 54
C=CCNC(=O)c1ccccc1NC(=O)C1COc2ccccc2O1 (stereo not drawn)	none (no result: TNFa cytotox, VCAM1 TNFa inh, IL1B cytotox, NFkB transloc inh, IL1B NFkB pot)
O=C(Oc1ccccc1N1C(=O)C2CC=CCC2C1=O)c1ccc(Br)cc1 (stereo not drawn)	E-sel TNF inh 78 (no result: TNFa cytotox, VCAM1 TNFa inh, IL1B cytotox, NFkB transloc inh, IL1B NFkB pot)
